# Assay results as given in PubChem BioAssay.
# Active and inactive are the calls of the source. No rule for the calls is given here.
# Experiment: P. aeruginosa biofilm formation inhibitors, primary screen, strain PAO1, LB-PBS medium, absorbance 600 nm (AID 1176); also: test concentration not given here
# Conditions: P. aeruginosa PAO1 growth/biofilm, A600, 12 h; higher = more signal
row,Compound,z-score
1,NC(=O)[C@@]1(Cc2ccccc2)COC(c2ccc(OCCCO)cc2)=N1,-0.0304 (inactive)
2,CCOC(=O)C[C@H]1[C@H](OC(=O)c2ccc(C(=O)c3ccccc3)cc2)[C@@H](NC(=O)c2ccc3ccccc3n2)c2cc(OCCCO)ccc2N1C(=O)Cc1ccc(OC)cc1,-0.75 (inactive)
3,COC(=O)[C@@H]1N=C(c2ccc(OCCCO)cc2)O[C@@H]1c1ccccc1,-0.484 (inactive)
4,CCOc1cc(C(O)C2C=CC3C(=O)NC(=O)C3N2Nc2ccc(Cl)cc2Cl)ccc1O (stereo not given),1.4 (inactive)
5,CCOC(=O)C=Cc1cccc(C)c1O,0.0236 (inactive)
6,COC(=O)[C@@]1(Cc2ccc(OC)cc2)[C@H]2c3cc(C(=O)N4CCCC4)n(CCO)c3C[C@H]2CN1C(=O)c1ccccc1,0.632 (inactive)
7,CC1=C2[C@@H](CCc3ccccc3)OB(O)C[C@@H]2[C@@H]2C(=O)N(Cc3ccccc3)C(=O)[C@@H]2C1,0.118 (inactive)
8,C=CC[C@@H](OC(=O)Nc1ccc(SC)cc1)c1ccc(O)c(F)c1,1.57 (inactive)
9,COCCCNC(=O)[C@@]1(CCC(=O)OC(C)(C)C)N=C(c2ccc(OCCCO)cc2)O[C@H]1c1ccccc1N=[N+]=[N-],-0.165 (inactive)
10,CCOC(=O)C[C@H]1[C@H](OC(=O)c2cc3ccccc3oc2=O)[C@@H](NC(=O)CC(C)C)c2cc(OCCCO)ccc2N1C(=O)c1ccc2ccccc2n1,0.555 (inactive)
11,Cc1ccc(C(C)CC(O)C2C=CC3C(=O)N(c4ccccc4)C(=O)C3N2Nc2ccccc2)o1 (stereo not given),0.574 (inactive)
12,CN(C)c1ccc(C(O)C2C=CC3C(=O)NC(=O)C3N2Nc2ccccn2)cc1 (stereo not given),0.503 (inactive)
13,CCCCN1CC=CC23O[C@@H]4/C=C\CCCOC(=O)C4[C@H]2C(=O)N(CCO)[C@@H]3C1=O (stereo not given in full),-0.221 (inactive)
14,COc1ccc([Si](C)(C)[C@@H]2[C@@H](CCO)O[C@]3(C(=O)N(Cc4ccccc4)c4ccc(N5C(=O)c6cccc7cccc5c67)cc43)[C@H]2C)cc1,2.24 (inactive)
15,Oc1ccc2cc[n+](Cc3cc4c(cc3Br)OCO4)cc2c1,-0.159 (inactive)
16,CCCNC(=O)[C@@H]1c2ccccc2C(=O)N(Cc2ccc(OC(F)(F)F)cc2)[C@H]1c1ccc(CO)cc1,-0.217 (inactive)
17,COCCOC(=O)N1C(=O)[C@@]2(c3cc(C#CC4=CCCCC4)ccc31)[C@H](c1ccccc1OCCO)N1[C@H](c3ccccc3)[C@H](c3ccccc3)OC(=O)[C@H]1[C@@H]2C(=O)NC[C@H](O)c1ccccc1,1.92 (inactive)
18,O=C1N(CCS(=O)(=O)c2ccccc2)c2ccccc2[C@H]2OC(c3ccc(OCCCO)cc3)=N[C@@]12Cc1ccccc1,0.755 (inactive)

row,Compound,z-score
1,[N-]=[N+]=Nc1ccccc1C[C@]1(C(=O)NCCN2CCOCC2)COC(c2ccc(OCCCO)cc2)=N1,0.289 (inactive)
2,C=CC[C@@]1(C(=O)NCCCOC)N=C(c2ccc(OCCCO)cc2)O[C@@H]1c1ccccc1N=[N+]=[N-],-0.814 (inactive)
3,COC(=O)C1=CC(CCCO)=CC(c2ccc(CN3CCCC3)cc2)N(Cc2cccc(OC(F)(F)F)c2)C=C1C(=O)OC (stereo not given),-0.407 (inactive)
4,CCCC=C(CCC)[C@@H](NC(=O)c1cccs1)c1ccc(C(=O)OC)cc1,-0.94 (inactive)
5,CC1=C2[C@@H](CCc3ccccc3)OB(O)C[C@@H]2[C@@H]2C(=O)N(C)C(=O)[C@@H]2C1,0.212 (inactive)
6,COCCOC(=O)N1C(=O)[C@@]2(c3cc(C#CC4(O)CCCCCC4)ccc31)[C@H](c1ccc(O)cc1)N1[C@H](c3ccccc3)[C@H](c3ccccc3)OC(=O)[C@H]1[C@@H]2C(=O)N1CCN(c2ncccn2)CC1,0.654 (inactive)
7,COC(=O)[C@@]1(Cc2ccc(F)cc2)[C@H]2c3cc(C(=O)N(C)C)n(Cc4ccc(OC(F)(F)F)cc4)c3C[C@H]2CN1C(=O)c1ccccc1,0.604 (inactive)
8,C=CCNC(=O)[C@H]1[C@@H]2C(=O)O[C@@H](c3ccccc3)[C@@H](c3ccccc3)N2[C@@H](c2ccccc2OCCO)[C@]12C(=O)N(C(=O)OCCOC)c1ccc(C#CC3(O)CCCCCC3)cc12,2.42 (inactive)
9,C=C(COC)/C(=C/C[C@H](OC(=O)c1ccncc1)c1ccccc1OCCO)c1cc(C(=O)OC)ccc1OC,0.367 (inactive)
10,CC(C)c1ccc(NN2C(C(O)c3ccc(C#N)cc3)C=CC3C(=O)N(c4ccccc4)C(=O)C32)cc1 (stereo not given),1.94 (inactive)
11,CC(C)NC(=O)[C@@]1(c2ccc([N+](=O)[O-])cc2)CC(=O)N(C2CCCCC2)[C@@H]1c1ccc(CO)cc1,-0.0249 (inactive)
12,CCOC(=O)C[C@H]1[C@H](OC(=O)Cc2ccc3c(c2)OCO3)[C@@H](NC(=O)c2ccc3ccccc3n2)c2cc(OCCCO)ccc2N1C(=O)c1ccccc1,-0.325 (inactive)
13,O=c1cccc(-c2ccc([N+](=O)[O-])cc2)o1,0.201 (inactive)
14,CC(C)N1C(=O)C[C@@](C(=O)O)(c2ccc([N+](=O)[O-])cc2)[C@H]1c1ccc(CO)cc1,0.0309 (inactive)
15,CCCCCCCCCC(O)C1C=CC2C(=O)N(c3ccccc3)C(=O)C2N1Nc1cc(OC)c(OC)c(OC)c1 (stereo not given),0.711 (inactive)
16,COC(=O)[C@@]1(Cc2ccc(OC)cc2)[C@H]2c3cc(C(=O)N(C)C)n(Cc4ccc(C)o4)c3C[C@H]2CN1C(=O)c1ccccc1,-0.719 (inactive)
17,[N-]=[N+]=Nc1ccccc1C[C@]1(C(=O)NCC(O)CO)COC(c2ccc(OCCCO)cc2)=N1 (stereo not given in full),1.19 (inactive)
